# Pf growth 48h – P. falciparum growth inhibition at 48 hours (one generation); Potency, µM (top dose mostly 28.7 µM), inactives show top-dose activity change, negative = inhibition, hits mostly inhibitors; P. falciparum luciferase growth in erythrocytes, 48 h; 310,000 compounds, 5.9% hits
#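 First compound was added to culture medium, then infected red cells at 0.1% parasitemia and 2% hematocrit (final). After incubation at 37 C under 5% CO2, luciferase detection reagent was dispensed and light output recorded.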
# AMA1-RON2 inh – inhibitors of Plasmodium falciparum AMA1-RON2 interaction; AlphaScreen AMA1-biotinylated RON2 peptide binding; Potency, µM (series often up to 58.2 µM), for the others: at the top dose activity change, negative = inhibition, most hits filed as inhibitors; 360,000 compounds, 0.2% hits; AID 720542;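 note: 0% = vehicle wells and -100% = peptide control; nearly all actives have a fitted effect of over 45% in size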
#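 AMA1 (3D7) with his tag at 25 nM final met compounds first, then biotinylated RON2 peptide at 25 nM; detection used donor plus acceptor beads, 10 µg/mL apiece, read by AlphaScreen after 30 min at room temperature.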
# VACV Venus inh – vaccinia inhibition (Venus reporter) | Vaccinia virus Venus reporter expression, fluorescence | Potency, µM (series often up to 36.5 µM), for the others: at the top dose activity change, negative = inhibition, actives largely listed as inhibitors | 330,000 compounds, 0.46% hits | AID 720580; calls by dose curve; tested in A549 cells; note: nearly all actives have a fitted effect of over 30% in size
# Vaccinia mCherry – inhibitors of vaccinia virus infection (mCherry reporter signal). Vaccinia virus mCherry reporter infection, fluorescence. Potency, µM (top dose mostly 36.5 µM), for inactives: at the top dose activity change, negative = inhibition, actives largely listed as inhibitors. 310,000 compounds, 0.63% hits. AID 720579; calls by dose curve; tested in A549 cells; note: nearly all actives have a fitted effect of over 35% in size
# Pf growth 96h – inhibits malaria parasite growth, 96 h; P. falciparum luciferase reporter growth, 96 h; Potency, µM (titrated, usually from 28.7 µM), for inactives: at the top dose activity change, negative = inhibition, actives largely listed as inhibitors; 320,000 compounds, 6.9% hits
#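 P. falciparum expressing integrated firefly luciferase grown in erythrocytes (2% hematocrit, 0.05% parasitemia final) with compounds for 96 hours at 37 C, 5% CO2. Growth inhibition read as loss of luminescence after adding luciferase detection reagent.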
# Numbers without * were called inactive; i = inactive; ? = inconclusive; . = not tested or not shown; [ ] = remark or other dose. An excerpt weighted towards active compounds, which were near 8.7% of everything screened. Unless noted, calls come from the whole dose curve; as a rule, active = well fitted curve in the direction sought with a large enough effect; inconclusive = small, poorly fitted or top-dose-only effect, or another doubt; inactive = no such curve, though single readings can be large; an effect the other way counts as inactive or inconclusive. Unless noted, % is set by controls: 0 for no effect and ±100 for the full control effect; potency is the fitted concentration of half-maximal effect.
SMILES,Pf growth 48h,AMA1-RON2 inh,VACV Venus inh,Vaccinia mCherry,Pf growth 96h
O=C(Cc1ccc(Cl)cc1)NC1CCCN(Cc2ccccc2F)C1 (stereo not drawn),9.4%,0.7%,.,.,69.2%
C=C(C)COc1ccc(-c2nc(N)nc(C(F)(F)F)c2-c2ccc(OC)cc2)c(O)c1,2.94µM*,15.5%,.,.,2.08µM*
O=S(=O)(Nc1cccc(-c2ccc(N3CCOCC3)nn2)c1)c1ccccc1C(F)(F)F,.,.,-9.5%,-13.3%,.
Cc1cc(S(=O)(=O)N2CCN(c3c(C)cccc3C)CC2)ccc1F,?,17.9%,12.8%,.,.
Cc1nc2cc(NC(=O)[C@@H]3C[C@@H](Sc4ccccn4)CN3C3CCCCCC3)ccc2s1,.,.,-18.0%,i,.
COC(=O)C1=C(c2ccc(-c3ccccc3)c(F)c2)C[C@@H]2CC[C@H]1N2C(=O)NCCNC(C)=O,?,-5.0%,-17.1%,i,-5.9%
CCc1[nH]nc(C(=O)NC2CCCN(Cc3ccccc3F)C2)c1C (stereo not drawn),0.0%,-1.0%,.,.,13.1µM*
Cc1oc(-c2cccc(Cl)c2)nc1CN1CCCC(C(=O)N2CCN(c3ccc(F)cc3)CC2)C1 (stereo not drawn),.,.,?,-25.9%,.
COc1cc(OC)c2ccc(=O)oc2c1C(CCN1CCCCC1)c1ccc(N(C)C)cc1 (stereo not drawn),?,-25.6%,-16.2%,?,?
CCN(CC)CCn1c2ccccc2c2cnc(N)c(C#N)c21,2.62µM*,2.2%,?,?,2.62µM*
COc1ccccc1NC(=O)Cc1c(C(=O)O)[nH]c2ccc(Cl)cc12,.,.,-6.1%[7.34 µM],-3.9%[7.34 µM],.
CCS(=O)(=O)NCc1c(C)ncc2c1CCN(C(=O)c1csc(-c3cccs3)n1)C2,.,.,0.0%,-4.6%,.
COc1cc(S(=O)(=O)N2CCC(c3nc4ccccc4s3)CC2)ccc1S(=O)(=O)NC1CCCC1,?,-2.5%,-0.9%,i,9.28µM*
Nc1ccc(Oc2cccc(Oc3ccc(N)cc3)c2)cc1,7.3%,31.6µM*,-2.7%,-21.2%,-29.9%
O=C(NCC(c1cccs1)N1CCOCC1)C1CCN(S(=O)(=O)c2ccccc2C(F)(F)F)CC1 (stereo not drawn),?,0.9%,.,.,?
CCOC(=O)C(=Cc1ccc(Br)cc1)C(=O)OCC,?,16.0%,14.1µM*,?,?
N#CC1=C(N)Oc2cc(N)ccc2C1c1cccc(F)c1 (stereo not drawn),5.6%,8.0%,-17.8%,?,130.9%
CC(=O)NC(c1ccc(C)cc1)c1cc([N+](=O)[O-])c2cccnc2c1O (stereo not drawn),?,-32.9%,?,12.6µM*,?
COC(C(=O)C(O)C(C)O)C1Cc2cc3cc(OC4CC(OC5CC(O)C(OC)C(C)O5)C(OC(C)=O)C(C)O4)c(C)c(O)c3c(O)c2C(=O)C1OC1CC(OC2CC(OC3CC(C)(O)C(OC(C)=O)C(C)O3)C(O)C(C)O2)C(O)C(C)O1 (stereo not drawn),0.12µM*,.,.,.,?
COc1ccc(C(=O)Nc2cccc(-c3nc4cccnc4s3)c2C)c(OC)c1,.,.,-8.2%,-15.6%,.
COc1ccc(-c2cn3cccnc3n2)cc1NC(=O)c1c(F)cccc1F,.,.,-4.6%,-13.0%,.
COc1cc(OC)cc(-c2nnc(NC(=O)CCS(=O)(=O)c3ccccc3)o2)c1,-3.3%,62.5%,?,6.31µM*,4.9%
CCOCc1ccccc1Nc1ncnc2onc(-c3ccc(Cl)cc3)c12,.,.,10.1%,-3.6%,.
COc1ccc(C2C(C(C)=O)=C(O)C(=O)N2CCO)c(OC)c1 (stereo not drawn),4.8%,-8.7%,-8.4%,.,11.7µM*
C/C=C(\C)C(=O)N[C@@H](c1ccccc1)[C@@H](O)C(=O)O[C@H]1C[C@@]2(O)[C@@H](OC(=O)c3ccccc3)C3[C@](C)(C(=O)[C@H](O)C(=C1C)C2(C)C)[C@@H](O)C[C@H]1OC[C@@]31OC(C)=O (stereo partly drawn),0.0657µM*,16.2%,?,-11.0%,0.0738µM*
SMILES,Pf growth 48h,AMA1-RON2 inh,VACV Venus inh,Vaccinia mCherry,Pf growth 96h
O=C(NCc1nnc(SCc2ccc(F)cc2)n1-c1ccccc1)C12CC3CC(CC(C3)C1)C2,9.28µM*,-10.8%[2.32 µM],?,?,?
COc1cc(=O)n2c(c1C(=O)N(C)Cc1nonc1C)CCN(CC1CC=CCC1)CC2 (stereo not drawn),.,.,-15.6%,i,.
O=C(C1CCN(S(=O)(=O)c2cccs2)CC1)N1CCN(c2ccccc2O)CC1,?,3.5%,.,.,7.38µM*
O=C(/C=C/Nc1ccccc1O)c1ccco1,71.3%,72.9%,-5.5%,?,15.3%
COc1ccc(-c2nnc(C3CCN(C(=O)c4ccccc4F)CC3)o2)cc1,.,.,-14.4%,-12.1%,.
CC(=O)/C(=N\Nc1ccc(Cl)cc1)Sc1nnc(-c2ccccc2)n1-c1ccccc1,-22.2%,51.5%,-11.5%,-18.6%,14.7µM*
COc1ccc(C2CC(c3cccs3)=NN2C(=O)CCl)cc1OC (stereo not drawn),?,2.3%,-21.9%,?,?
COC(=O)[C@@]12CCCN1[C@H](c1ccc(-c3ccc(F)cc3)cc1)[C@H]1C(=O)N(C)C(=O)[C@H]12,1.17µM*,1.2%,-15.5%,-0.4%,?

# Bioassay records from PubChem BioAssay.
